We go through six molecules from PubChem BioAssay (Tox21).

SMILES strings stand for the structures. Values without a mark were called inactive. Results filed as inconclusive are left out. The source made the active and inactive calls. Unless noted, the call rests on the fitted dose curve.

A short description of experiment [1]: Nuclear factor erythroid 2-related factor 2/antioxidant responsive element (Nrf2/ARE) small molecule agonists: qHTS cell viability counter screen in human keratinocytes (AID 1919968; active means well fitted curve in the direction sought with a large enough effect in the repeat runs; an effect the other way counts as inactive or inconclusive; further: nearly all actives have a fitted effect of over 55% in size; further: potency means the concentration at half of the fitted maximal effect). In a few lines:
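Cytotoxicity was multiplexed with the Nrf2/ARE luciferase assay in the same wells. Stably transfected HaCaT keratinocytes were treated with test compounds for 23 h at 37 C. Cell viability was then measured by CellTiter-Fluor fluorescence.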

Experiment [2] in a line: Nuclear factor erythroid 2-related factor 2/antioxidant responsive element (Nrf2/ARE) small molecule agonists: luciferase reporter gene qHTS assay in human keratinocytes (AID 1919969). Further: nearly all actives have a fitted effect of over 35% in size. Further: potency means the concentration at half of the fitted maximal effect.
For experiment [3], the target named is Gonadotropin-releasing hormone receptor (Homo sapiens) (UniProt P30968). As to the kind of experiment: Human gonadotropin-releasing hormone receptor (GnRHR) small molecule agonists, calcium flux assay in GnRHR-HEK293 cells (AID 1920063). Further: nearly all actives have a fitted effect of over 35% in size. The method, boiled down: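 Agonist activity was measured as intracellular calcium flux in HEK293 cells engineered to stably express human GnRHR. After dye loading for 1 hour at 37 C, compounds in DMSO were added and fluorescence was followed for 3 minutes.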
A general note: Calcium flux is commonly read through the fluorescence of an indicator in the cells.

Experiment [4] is described as follows: G protein-coupled receptor (GPCR) small molecule agonists, calcium flux assay: HEK293 wild type cell line counter screen (AID 1920065). Further: potency means the concentration at half of the fitted maximal effect. The method, boiled down: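 Seed cells, incubate 18 h (37 C, 5% CO2); add calcium dye, 1 h at 37 C; pin-transfer compounds, ATP control or DMSO; read fluorescence 480/540 nm each second for 3 min.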
A short description of experiment [5]: p53 small molecule agonists, cell-based qHTS assay with human liver microsomes: qHTS cell viability counter screen (AID 1963579). Further: nearly all actives have a fitted effect of over 45% in size. Further: potency means the concentration at half of the fitted maximal effect. In a few lines:
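After the 460/530 nm beta-lactamase read, CellTiter-Glo was added to the same wells and luminescence measured after 30 min at room temperature, giving viability of p53RE-bla cells treated 16 h with compounds plus microsomes and NADPH.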

Experiment [6] in a line: p53 small molecule agonists, cell-based qHTS assay with rat liver microsomes: qHTS cell viability counter screen (AID 1963580). Further: nearly all actives have a fitted effect of over 45% in size. Further: potency means the concentration at half of the fitted maximal effect. The method, boiled down:
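After the beta-lactamase ratio was read, CellTiter-Glo was added to the same wells and luminescence measured at 30 min; cells had been treated 16 h at 37 C with compounds, rat liver microsomes and NADPH (0.5 mg/mL final each).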
(In general: Quantitative high-throughput screening tests each substance at several concentrations.)

The nature of experiment [7]: p53 small molecule agonists, cell-based qHTS assay: qHTS cell viability counter screen (AID 1963581). Further: nearly all actives have a fitted effect of over 45% in size. Further: potency means the concentration at half of the fitted maximal effect. In a few lines:
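Viability was counter-screened in parallel with the p53 agonist reporter by measuring intracellular ATP luminescence in the same HCT-116 p53RE-bla wells after 16 h compound treatment at 37 C.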

Experiment [8] has as its target 5-hydroxytryptamine receptor 2A (Homo sapiens) (UniProt P28223). As to the kind of experiment: 5-hydroxytryptamine receptor 2A (HTR2A) small molecule antagonists, cell-based qHTS assay (AID 1963586). Further: nearly all actives have a fitted effect of over 45% in size. Further: potency means the concentration at half of the fitted maximal effect. In a few lines:
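CHO cells stably expressing human HTR2A were plated for 18 h at 37 C, then loaded with calcium dye for 1 h. Compounds were preincubated 5 min at room temperature before DOI (4 nM solution) was added. Kinetic fluorescence was read for 3 min.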

Experiment [9] shares this target. As to the kind of experiment: 5-hydroxytryptamine receptor 2A (HTR2A) small molecule agonists, cell-based qHTS assay (AID 1963587). Further: nearly all actives have a fitted effect of over 30% in size. Further: potency means the concentration at half of the fitted maximal effect. The method, boiled down:
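CHO cells stably expressing human HTR2A, plated 18 h, loaded with calcium dye 1 h at 37 C. Agonist mode: compounds added and intracellular calcium fluorescence recorded kinetically for 2 min at 1 sec intervals.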

Experiment [10] addresses Muscarinic acetylcholine receptor M1 (Homo sapiens) (UniProt P11229). In words: Cholinergic receptor muscarinic 1 (CHRM1) small molecule agonists, cell-based qHTS assay (AID 1963589). Further: nearly all actives have a fitted effect of over 35% in size. Further: potency means the concentration at half of the fitted maximal effect. The method, boiled down: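 Cells were plated and incubated 18 h at 37 C/5% CO2, loaded with calcium dye for 1 h at 37 C, then treated with compounds in DMSO. Fluorescence was recorded kinetically at 1 sec intervals.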

Experiment [11] is described as follows: cAMP Responsive Elements (CRE) small molecule agonists, cell-based qHTS assay (AID 1963590). The method, boiled down:
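Cells carrying a CRE-driven beta-lactamase reporter (HEK 293T) are seeded, incubated overnight (18 h), and treated with test compounds for 3 h at 37 C; reporter activity is then detected with a FRET substrate after 2 h at room temperature.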

The target of experiment [12] is Beta-2 adrenergic receptor (Homo sapiens) (UniProt P07550). As to the kind of experiment: Adrenergic beta2 receptor (ADRB2) small molecule antagonists, cell-based qHTS assay (AID 1963592). Further: nearly all actives have a fitted effect of over 50% in size. Further: potency means the concentration at half of the fitted maximal effect. In a few lines:
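Assay format: CHO-ADRB2 cells, 18-20hr seeding at 37C/5% CO2, then compound plus 1nM isoproterenol agonist mix for 0.5hr RT. Homogeneous time-resolved fluorescence cAMP detection after 1hr, expressed as 665/615 nm ratio.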

Experiment [13] concerns the target D(2) dopamine receptor (Homo sapiens) (UniProt P14416). In words: Dopamine D2 receptor (DRD2) small molecule agonists, cell-based qHTS assay (AID 1963594). Further: nearly all actives have a fitted effect of over 35% in size. In a few lines:
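HEK293 cells stably expressing human DRD2, pre-treated with PDE inhibitor Ro20-1724 (0.1 mM final) and compound 10 min at room temperature, then stimulated with NKH477 (200nM […]) for 30 min. cAMP read by HTRF (665/620 nm).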

The target is the same in experiment [14]. As to the kind of experiment: Dopamine D2 receptor (DRD2) small molecule antagonists, cell-based qHTS assay (AID 1963595; active means well fitted inhibition curve with a large enough effect in the signal ratio in the repeat runs, with a control signal flat; the % refers to the signal ratio; further: potency means the concentration at half of the fitted maximal effect). In a few lines:
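HEK293 cells stably expressing DRD2 were preincubated with 0.1 mM Ro20-1724, then with compound for 10 min at room temperature. Cells were stimulated with 200 nM NKH477 plus 12 nM quinpirole for 30 min, and cAMP was read by HTRF.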

A short description of experiment [15]: p53 small molecule agonists, cell-based qHTS assay with rat liver microsomes (AID 1963578). In a few lines:
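Metabolic activation is supplied by rat liver microsomes with NADPH (each 0.5 mg/mL final). p53RE-bla cells incubate with compound 16 h at 37 C; reporter activity is measured by LiveBLAzer fluorescence.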

Experiment [16] in a line: p53 small molecule agonists, cell-based qHTS assay (AID 1963582; active means well fitted activation curve with a large enough effect in the signal ratio in the repeat runs, not every such curve was filed as active; the % refers to the signal ratio). The method, boiled down:
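Cells carrying a p53-responsive bla reporter are treated with test compounds for 16 h at 37 C; beta-lactamase activity is then detected with LiveBLAzer B/G FRET substrate after 2 h at room temperature.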

In experiment [17] the target is Muscarinic acetylcholine receptor M1 (Homo sapiens) (UniProt P11229). As to the kind of experiment: Cholinergic receptor muscarinic 1 (CHRM1) small molecule antagonists, cell-based qHTS assay (AID 1963588). Further: nearly all actives have a fitted effect of over 40% in size. The method, boiled down: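 Compounds were tested at 15 concentrations in three independent runs. Dye-loaded CHRM1-CHO cells were exposed 5 min at room temperature before stimulation by acetylcholine added at 50nM. Intracellular calcium was read kinetically on FDSS for 3 min.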

Experiment [18] can be described thus: cAMP Responsive Elements (CRE) small molecule antagonists, cell-based qHTS assay (AID 1963591; active means well fitted inhibition curve with a large enough effect in the signal ratio in the repeat runs, not every such curve was filed as active; the % refers to the signal ratio). The method, boiled down:
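Cells (CRE-bla HEK 293T, DMEM with 10% dialyzed FBS and 25 mM HEPES) are seeded and incubated 18 h. Compounds are added with NKH477 agonist at 0.25 uM final for 3 h, then FRET substrate for 2 h.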

In experiment [19] the target is KiSS-1 receptor (Homo sapiens) (UniProt Q969F8). In words: Human kisspeptin (KISS1R) small molecule agonists, calcium flux assay in KISS1R-HEK293 cells (AID 1920064; active means well fitted curve in the direction sought with a large enough effect in the repeat runs; an effect the other way counts as inactive or inconclusive; further: potency means the concentration at half of the fitted maximal effect). In a few lines: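 Agonist activity is monitored as intracellular calcium rise in engineered HEK293 cells carrying human KISS1R. Cells are dye-loaded for 1 h at 37 C before compound addition, and fluorescence is recorded for 3 min.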

Experiment [20] is described as follows: p53 small molecule agonists, cell-based qHTS assay with human liver microsomes (AID 1963577).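 Further: p53 response element beta-lactamase reporter cells with liver microsomes plus NADPH.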 In a few lines: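 Steps: plate p53RE-bla cells, incubate 5 h at 37 C; add compound in DMSO; add microsomes (0.5 mg/mL final) and NADPH (0.5 mg/mL final); incubate 16 h at 37 C; add LiveBLAzer, 2 h RT; read fluorescence.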

Muscarinic acetylcholine receptor M1 (Homo sapiens), sequence (P11229 whole entry, looked up): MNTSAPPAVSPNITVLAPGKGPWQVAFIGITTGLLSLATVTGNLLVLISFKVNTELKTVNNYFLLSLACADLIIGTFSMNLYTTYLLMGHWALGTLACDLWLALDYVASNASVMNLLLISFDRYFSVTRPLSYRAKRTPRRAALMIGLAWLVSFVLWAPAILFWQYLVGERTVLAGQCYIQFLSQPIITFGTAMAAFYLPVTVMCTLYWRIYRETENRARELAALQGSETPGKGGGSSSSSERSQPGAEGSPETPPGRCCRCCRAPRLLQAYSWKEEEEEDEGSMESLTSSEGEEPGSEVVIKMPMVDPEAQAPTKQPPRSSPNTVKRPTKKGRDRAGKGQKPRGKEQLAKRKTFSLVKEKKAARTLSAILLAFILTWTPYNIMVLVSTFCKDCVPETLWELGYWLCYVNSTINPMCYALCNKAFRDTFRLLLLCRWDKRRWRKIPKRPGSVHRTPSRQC
Gonadotropin-releasing hormone receptor (Homo sapiens), sequence (P30968 whole entry, looked up): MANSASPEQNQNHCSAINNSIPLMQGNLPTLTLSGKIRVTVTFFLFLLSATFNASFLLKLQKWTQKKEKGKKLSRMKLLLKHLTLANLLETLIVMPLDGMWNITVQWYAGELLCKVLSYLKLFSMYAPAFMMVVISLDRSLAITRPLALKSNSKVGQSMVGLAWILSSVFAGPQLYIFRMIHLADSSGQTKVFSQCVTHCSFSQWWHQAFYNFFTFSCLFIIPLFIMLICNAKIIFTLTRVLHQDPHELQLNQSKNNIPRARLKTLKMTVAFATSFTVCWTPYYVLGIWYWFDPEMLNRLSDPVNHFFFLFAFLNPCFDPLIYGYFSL
Beta-2 adrenergic receptor (Homo sapiens), sequence (P07550 whole entry, looked up): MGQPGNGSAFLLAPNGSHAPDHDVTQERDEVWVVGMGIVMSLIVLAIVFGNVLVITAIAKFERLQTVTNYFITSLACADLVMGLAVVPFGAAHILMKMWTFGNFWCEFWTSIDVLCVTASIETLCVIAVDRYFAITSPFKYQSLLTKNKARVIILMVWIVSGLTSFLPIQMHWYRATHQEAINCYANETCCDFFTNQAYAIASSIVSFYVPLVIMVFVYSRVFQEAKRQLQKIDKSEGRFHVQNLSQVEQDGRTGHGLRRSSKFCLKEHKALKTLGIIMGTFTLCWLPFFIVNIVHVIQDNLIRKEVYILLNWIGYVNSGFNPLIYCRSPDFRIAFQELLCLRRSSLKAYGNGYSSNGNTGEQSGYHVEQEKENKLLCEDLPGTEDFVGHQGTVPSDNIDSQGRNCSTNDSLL
D(2) dopamine receptor (Homo sapiens), sequence (P14416 whole entry, looked up): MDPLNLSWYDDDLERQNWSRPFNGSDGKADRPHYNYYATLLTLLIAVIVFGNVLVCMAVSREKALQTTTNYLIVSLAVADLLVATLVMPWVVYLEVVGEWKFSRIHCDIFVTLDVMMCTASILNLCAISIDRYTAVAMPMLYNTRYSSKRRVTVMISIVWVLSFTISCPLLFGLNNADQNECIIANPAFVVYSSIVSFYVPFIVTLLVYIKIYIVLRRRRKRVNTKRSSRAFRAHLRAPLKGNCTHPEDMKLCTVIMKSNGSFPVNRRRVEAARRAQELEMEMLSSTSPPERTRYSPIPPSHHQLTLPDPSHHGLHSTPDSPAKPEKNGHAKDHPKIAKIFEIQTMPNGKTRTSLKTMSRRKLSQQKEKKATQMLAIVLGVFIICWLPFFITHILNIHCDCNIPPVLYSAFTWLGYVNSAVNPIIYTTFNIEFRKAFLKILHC
5-hydroxytryptamine receptor 2A (Homo sapiens), sequence (P28223 whole entry, looked up): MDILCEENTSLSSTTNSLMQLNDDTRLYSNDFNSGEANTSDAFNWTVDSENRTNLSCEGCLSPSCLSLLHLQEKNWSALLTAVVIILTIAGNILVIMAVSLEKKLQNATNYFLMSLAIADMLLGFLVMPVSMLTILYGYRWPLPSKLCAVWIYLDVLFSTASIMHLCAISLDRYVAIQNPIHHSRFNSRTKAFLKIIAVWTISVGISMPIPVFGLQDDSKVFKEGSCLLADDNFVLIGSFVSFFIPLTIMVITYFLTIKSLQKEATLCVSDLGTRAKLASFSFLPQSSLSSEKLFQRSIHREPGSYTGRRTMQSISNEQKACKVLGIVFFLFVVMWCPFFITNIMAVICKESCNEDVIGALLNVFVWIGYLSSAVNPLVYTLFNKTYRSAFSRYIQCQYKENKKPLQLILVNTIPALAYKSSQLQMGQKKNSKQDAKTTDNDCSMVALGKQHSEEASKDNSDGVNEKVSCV
KiSS-1 receptor (Homo sapiens), sequence (Q969F8 whole entry, looked up): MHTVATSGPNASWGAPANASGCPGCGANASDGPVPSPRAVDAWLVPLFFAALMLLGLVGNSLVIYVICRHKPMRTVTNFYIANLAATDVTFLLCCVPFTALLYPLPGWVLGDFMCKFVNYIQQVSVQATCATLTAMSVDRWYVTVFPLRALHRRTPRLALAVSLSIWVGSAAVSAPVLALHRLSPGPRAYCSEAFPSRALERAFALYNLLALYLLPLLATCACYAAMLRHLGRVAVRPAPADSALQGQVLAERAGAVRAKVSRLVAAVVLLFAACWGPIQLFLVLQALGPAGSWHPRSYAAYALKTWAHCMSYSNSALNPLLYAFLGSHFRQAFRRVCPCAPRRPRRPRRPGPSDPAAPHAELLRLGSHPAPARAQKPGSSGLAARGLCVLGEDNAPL

Regarding `CCOC(=O)CCl`, the Potency entry in experiment [1], in experiment [2], in [3], in experiment [4], in [5] and in experiment [6] was “inactive” in each case. Moreover, the Potency result in [7], in experiment [8], in experiment [9], in [10], in experiment [11] and in [12] was “inactive” in each case. Also, the Potency result in experiment [13] and in experiment [14] was “inactive” in each case.
Turning to `CC(C)N(Cc1ccccc1)C(=O)C(C)(C)C`, the Potency entry in experiment [1], in experiment [2], in experiment [3], in experiment [4], in experiment [15] and in experiment [5] was “inactive” in each case. In addition, the Potency result in experiment [6], in experiment [7], in experiment [16], in experiment [8], in [9] and in experiment [17] was “inactive” each time. For the same molecule, the Potency entry in experiment [10], in experiment [11], in [18], in experiment [12] and in experiment [14] was “inactive” in each case.
`c1cc[n+]2c(c1)-c1cccc[n+]1CC2`: the Potency result in [1], in experiment [2], in experiment [3], in experiment [4], in experiment [15] and in experiment [6] was “inactive” each time. For the same molecule, the Potency result in experiment [8], in experiment [9], in experiment [17], in [10], in experiment [11] and in [18] was “inactive” throughout. For the same molecule, the Potency result in experiment [13] and in experiment [14] was “inactive” throughout.
As for `O=S(=O)(O)C(F)(F)C(F)(F)C(F)(F)C(F)(F)F`, the Potency result in experiment [1], in experiment [3], in experiment [4], in experiment [15], in [8] and in experiment [17] was “inactive” in each case. The Potency result in [10], in experiment [12] and in [14] was “inactive” each time. In addition, the Potency in [2] is 72.7 µM (active).
As for `C=C(C)C(=O)[O][Sn]([CH2]CCC)([CH2]CCC)[CH2]CCC`, the Potency was 0.306 µM (active) in experiment [1]; 0.433 µM (active) in [2]; 11 µM (active) in [19]; 34.7 µM (active) in experiment [4]; 14.5 µM (active) in experiment [5]; 3.24 µM (active) in [6]. The Potency in experiment [7] is 3.63 µM (active); in experiment [8] it was 1.88 µM (active); in [9] it was 9.77 µM (active); in experiment [10], 9.77 µM (active); in experiment [12], 1.09 µM (active); in [14] it was 2.43 µM (active). Moreover, the Potency result in experiment [20] and in [15] was “inactive” each time.
On to `CC(O)C(=O)[O][Hg][c]1ccccc1` (stereo unspecified), for which the Potency in experiment [1] is 1.72 µM (active); in experiment [2], 0.864 µM (active); in experiment [5], 3.63 µM (active); in experiment [6], 8.14 µM (active); in experiment [7], 2.89 µM (active); in experiment [10] it was 54.9 µM (active). For the same molecule, the Potency in experiment [14] was 2.73 µM (active). Moreover, the Potency entry in experiment [19], in experiment [4], in [20], in experiment [15] and in [17] was “inactive” in each case.
